Reference: PubChem BioAssay (Tox21)
Inconclusive results are not listed. Entries that show only a call come without a potency. The source made the active and inactive calls. Calls follow the shape of the full dose curve.

Experiment: p53 small molecule agonists, cell-based qHTS assay with human liver microsomes (AID 1963577);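 also: p53 response element beta-lactamase reporter cells with liver microsomes plus NADPH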
Conditions: HCT-116 p53RE-bla with human liver microsomes, ratio, 16 h; series mostly up to 66 µM
Excerpt: National Center for Advancing Translational Sciences [NCATS]
Division of Preclinical Innovation [DPI]
U.S. Environmental Protection Agency [EPA]
National Institutes of Environmental Health Sciences [NIEHS]
National Toxicology Program [NTP]
U.S. Food and Drug Administration [FDA]
p53, a tumor suppressor protein, is activated following cellular insult, including DNA damage and other cellular stresses. The activation of p53 regulates cell fate by inducing DNA repair, cell cycle arrest, apoptosis, or cellular senescence. The activation of p53, therefore, is a good indicator of DNA damage and other cellular stresses. […] The activation of the reporter gene under culture conditions can be detected by fluorescence intensity.
Tox21 Assay Protocol Summary:
The p53RE-bla cells were dispensed at 4,000cells/3ul/well in 1536-well black-clear bottom plates. After the assay plates were incubated at 37 C, 5% CO2 incubator for 5 hours, 23 nL of compounds dissolved in DMSO, positive controls or DMSO only was transferred to the assay plate. Following compound addition, 3 uL of human liver microsomes (XenoTech, Kansas City, KS) at final concentration of 0.5 mg/mL and 1uL of Beta-Nicotinamide adenine dinucleotide 2-phosphate (NADPH) at final concentration of 0.5 mg/mL were transferred to the assay plate. The plates were incubated at 37 C for 16 hours. 1 uL of LiveBLAzer detection mixture was added to each well and the plates were incubated at room temperature in the dark for 2 h.
In the case of `CCCCCCCCCCCCCCO`, the Potency is reported as “inactive”. In the case of `C=Cc1ccccn1`, the Potency is reported as “inactive”. In the case of `CC(=O)O[C@]1(C(C)=O)CC[C@H]2[C@@H]3C=C(C)C4=CC(=O)CC[C@]4(C)[C@H]3CC[C@@]21C`, the Potency is reported as “inactive”. With `NCCO` the Potency was “inactive”. In the case of `CC/C=C\CCOC(=O)CCCCC`, the Potency is reported as “inactive”. In the case of `Fc1c(F)c(F)c(Br)c(F)c1F`, the Potency is reported as “inactive”. For `Cc1sccc1Br`, the Potency was “inactive”. For `CCCCCCCCCCCCCCCCI`, the activation was -0.459% [at 13.5 µM] (inactive). In the case of `CCc1c(Br)c(Br)c(Br)c(Br)c1Br`, the Potency is reported as “inactive”. With `NC(=S)Nc1cccc2ccccc12` the activation was 6% [at 5.99 µM] (inactive). For `O=S(=O)(O)CO`, the Potency was “inactive”. In the case of `C=CC(C)CCC=C(C)C` (stereo not given), the Potency is reported as “inactive”. In the case of `CN(C)Cc1ccccc1O`, the Potency is reported as “inactive”. In the case of `COc1c2ccoc2cc2oc(=O)ccc12`, the Potency is reported as “inactive”. For `OC/C=C/CO`, the Potency was “inactive”. With `OCCOCCOCCOCCOCCO` the Potency was “inactive”. For `COC(=O)c1ccccc1C(=O)O`, the Potency was “inactive”. With `NCc1cccc(CN)c1` the Potency was “inactive”. In the case of `CC(C)c1cccc(O)c1`, the Potency is reported as “inactive”. With `CC(=O)OCC1=C(C(=O)O)N2C(=O)[C@@H](NC(=O)Cc3cccs3)[C@H]2SC1` the Potency was “inactive”. With `C1CCC2OC2C1` (stereo not given) the Potency was “inactive”. In the case of `[K+]`, the Potency is reported as “inactive”. With `CC(=O)NCCO` the Potency was “inactive”. With `Cc1ccc2c(ccc3ccccc32)c1` the Potency was “inactive”. In the case of `CC(=O)Nc1c(I)cc(I)c(C(=O)O)c1I`, the Potency is reported as “inactive”. For `CC(=O)/C=C/c1ccco1`, the Potency was “inactive”. With `O=C(Cl)c1ccccc1[N+](=O)[O-]` the Potency was “inactive”. For `CCCc1cc(C(N)=S)ccn1`, the Potency was “inactive”. With `c1ccc(Nc2cccc3ccccc23)cc1` the Potency was “inactive”. For `C[C@@H](O)[C@H]1C(=O)N2C(C(=O)O)=C([C@H]3CCCO3)S[C@H]12`, the Potency was “inactive”. In the case of `CCCCCCCCCCCCCC`, the Potency is reported as “inactive”. In the case of `CCCCc1ccc(Cl)cc1`, the Potency is reported as “inactive”. For `CC(C)COC(=O)c1ccc(N)cc1`, the Potency was “inactive”. In the case of `O=C(Cn1ccnc1[N+](=O)[O-])NCc1ccccc1`, the Potency is reported as “inactive”. In the case of `CNC(=O)NC`, the Potency is reported as “inactive”. With `COC(OC)C(C)c1ccccc1` (stereo not given) the Potency was “inactive”. For `C=CCn1cc[n+](C)c1`, the Potency was “inactive”. For `CN(C)CCCN(C)CCCN(C)C`, the Potency was “inactive”. In the case of `CN(CC1(C)CCCO1)S(=O)(=O)c1ccc(Cl)c(S(N)(=O)=O)c1` (stereo not given), the Potency is reported as “inactive”. For `O=C(O)C1CCC(C(=O)O)CC1` (stereo not given), the Potency was “inactive”.
